Results filed as inconclusive are left out. Activity calls are given as the source filed them. No cut-off is given here; in the data, nearly all actives have AC50 up to about 23 µM.

In PubChem BioAssay one finds outcome and AC50 data, which are given here for eleven compounds.

This test can be described thus: viability loss in pontine glioma line – cell-based, SU-DIPG-XIII, MIPE5.0, CellTiter-Glo, qHTS, dose response (AID 1347064).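 For AC50: cells exposed to compound for 48 hours before the viability read.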 Conditions: CellTiter-Glo ATP luminescence. (Cellular ATP, detected with luciferase, serves as a proxy for viable cell number.)
With `CCN1C[C@]2(OC(=O)c3ccccc3NC(C)=O)CC[C@H](OC)[C@@]34[C@@H]2C[C@@H]([C@@H]13)[C@@]1(O)C[C@H](OC)[C@H]2C[C@@H]4[C@]1(O)[C@H]2OC`, the outcome was inactive.

For the compound `C[C@@H]1O[C@@H](O[C@@H]2C=C3CC[C@@H]4[C@H](CC[C@]5(C)[C@@H](c6ccc(=O)oc6)CC[C@]45O)[C@@]3(C)CC2)[C@H](O)[C@H](O)[C@H]1O`, the AC50 (usually the concentration at which the activity in the assay is half-maximal) is 16.6 nM (active).

As for `NC(=O)[C@@H](CC1CC1)[C@@H](CCC(F)(F)F)C(=O)N[C@H]1N=C(c2ccccc2)c2cccc(F)c2NC1=O`, the outcome was inactive.

On to `CN[C@@H]1C[C@H]2O[C@@](C)([C@@H]1OC)n1c3ccccc3c3c4c(c5c6ccccc6n2c5c31)C(=O)NC4`, for which the AC50 is 263 nM (active).

Turning to `C[C@]12CC[C@H]3[C@@H](CC[C@@]45O[C@@H]4C(O)=C(C#N)C[C@]35C)[C@@H]1CC[C@@H]2O`, the half-maximal activity concentration (AC50) was 20900 nM (active).

Consider `c1ccc2c(CN3CCNCC3)cccc2c1`, for which the outcome was inactive.

For `CC1=C2C[C@H]3[C@@H](CC=C4C[C@@H](O)CC[C@@]43C)[C@@H]2CC[C@]12O[C@@H]1C[C@H](C)CN[C@H]1[C@H]2C`, the result was inactive.

Take `O=c1[nH]c2ccc(Cl)cc2c(N[C@@H]2CN3CCC2CC3)c1-c1nc2ccccc2[nH]1`: the AC50 is 3320 nM (active).

`O=C(Nc1ccncc1)C(=O)c1cn(Cc2ccc(Cl)cc2)c2ccccc12`: the AC50 is 1660 nM (active).

Turning to `CN1[C@@H]2CC(O)C[C@H]1[C@@H]1O[C@@H]12` (stereo partly specified), the outcome was inactive.

For `O=C(O)CNC(=O)C1C(=O)N(C2CCCCC2)C(=O)N(C2CCCCC2)C1=O`, the compound was classed as inactive.
